Assay results reported in the supplement of paper PMC12632987.

B1: uchl1_143_7458 (protein)
chain: GLEAIPVLEVHLRVTPADTPEEIRARLMAAIEEAAAAGKALRIVITVEGDANLRVMVGNVAKRVAREAARRYGATLPSLTIVARDAETGREQLLAEADFR
B2: uchl1_143_7457 (protein)
chain: GPEVVPVRRVEITVTRADTPEEIEARLLAAVREAAAAGEALLITITVEGDANLRVMVGNVAKRVARRAAREYGDTLPSLRIIARDAETGKEQLLAEVDNR
B3: uchl1_143_7469 (protein)
chain: APEPIEHIEVTIEVAETDTFEEIHARISAAIDAAIALGRRTELTIRLVVPTTASANLRVMVNTAARRALREHADHLEDASISGEQRPGKAVLVIRVLTKA
B4: uchl1_143_7485 (protein)
chain: EVRVIELTPEQVAAILSASPEAALATLEAIFEAAVALGVDTRVVLPAPADANDRLRLNTLVRRAARRVAKRRADEIDAVVISNERDPDRPARLVVTITVK
B5: uchl1_143_7482 (protein)
chain: EVEVIRLTPEEVEEILSLSPEEALARVKEILAAAVELGKDTEVVFPAPEDANDRLRLGTIVRRAAREVAKEYADKIESVEIYQEKDPDEPPRLVVRITKK
B6: uchl1_143_7460 (protein)
chain: GAAPLPVLRTTIEVSEEDTPEEIYARIKAAIEEAIAAGKAAEVTIVVPPNPNVRVMVNNVAKRAARDVAKEYAGKVKEIRIYLEDRETGKRQLVAEVVNP
B7: uchl1_143_7465 (protein)
chain: GSMHMETLTVERTMTEDTTLEEVYALLEEAAKKAIAEGKDLVVIFTVSSDPNHRLRANTLARRAARRIIQEYGKEIRRLEVLLRDAETGKVDLIALHDGR
B8: uchl1_143_7472 (protein)
chain: AAEARPVRTVEIDVTLDDTPEEIEARLLAAAEEAIAAGEDLRIVVTVPPDPNKRLMVNTVAKRVARRVARAHADRVRRLEIYARDAETGKEQLIAEIVRP
B9: uchl1_143_7481 (protein)
chain: SLENVEVLEVEITVTRETRPEDLYARLLAAIREAHAAGKALRITITVEPDANVRVMVGNVAKRAVRDAAQELGEPFVRTLILARDAETGKTQTLVDVEAP
B10: uchl1_143_7483 (protein)
chain: EVVVIELSPEEVEEILSLSPEEALERVYEILREAVELGRDTEVVFPAPADANDRLRLGTIVRRAARKVAKDRADLIDAVEIYQRRDPNRPPALVVRITRK
B11: uchl1_143_7479 (protein)
chain: GAAPRPVVTTTLTFTEEDTPEEIRARITAALRALVATGQDGVLLLTVPPNPHMRVMVNTVARRALREVAQATHAPGVTLTVQARDAETGKVDTLATAVLE
B12: uchl1_143_7486 (protein)
chain: EVEVIELSEEEVAEILALSPEEALERLKEILREAVELGKDTRVLIPAPEDANDRLRLNTLVRRAAREVAKEYADKIESVTISQERDPNGRPRIVVEIKVK
B13: uchl1_143_7475 (protein)
chain: APAALEVLTTHLEVGEDDTPEEIRARLLAAIDEALAAGKAAEIVVTVPPDANKRLMVNTVARRVAREAARRYGDRLRLLRILLRDAETGRTQLVALVERP
B14: uchl1_143_7476 (protein)
chain: PPEALPVLETTIEVSEDDTPEEIRARLMAAIDEALAAGKAARIVIVVPPDANKRLMVNTVARRVAREAARRYGERLRYLEILLRDKETGKEQLVALVERP
B15: uchl1_143_7466 (protein)
chain: GPAPVPVLRVERTWTADTTLEEVLALLREAAERAIKEGKDLEVIFTVSPDPNHRLRANTLARRAGKEITQELGKRIRRLRVLLRDAETGKVDLIYEHDGR
B16: uchl1_143_7463 (protein)
chain: EEVELEVIHIEVTLTEDTTLEEVRALVEEAARLSIETGKHVVLTATVSNDPNHRLRANTMLRRAAREVIQERGAEIPKLVILLRDAETGKEDVIAEFDNR
B17: uchl1_143_7473 (protein)
chain: HHHMMETETVEIEVKEDDTPEEIRERMMKAIEEAIAAGKNLRIVITVPSDANKRLMANTVAKRVAREAAKKYREKLKRLEIYLRDKETGKEDLIALVENP
B18: uchl1_143_7484 (protein)
chain: EVKVIELSPEEVAEILSASPEEALARLKEILEEAVELGVDTEVVLPAPADANDRLRLNTLVRRAAREVAKKYADKIDSVTISQRLDPDEPPKLVVSIKVK
B19: uchl1_143_7470 (protein)
chain: GRPTPPTLTVNLTFDETTTPEEIRAALNAAIDEAAAAGKNLTITITVPADSNKRLMVTTVARRVAREAAKRYRDKLPELRILATDAATGKTQLIAEYVNE
B20: uchl1_143_7462 (protein)
chain: GAPALPVLRTTIEVTREDTPEEIHARIVAAIREAIAAGKAAEVTIVVPPDPNVRVMVNNVAKRAAREVAQEHADAVKRITIRLRDRETGRTQLVALVERP
B21: uchl1_143_7456 (protein)
chain: PPAPVPVHRVTIEVTREDTPEEIRARLEAAVAEAAAAGAALEITVVVTSDPNVRVMANTVARRVAREAARRYRDTLPSLRIVLRDRETGKEQLIAEADFR
B22: uchl1_143_7474 (protein)
chain: PLEHMEIETVEIEVSETDTPEEIEKRLREAIEKGIEKGKALRIVVTVPPDANKRLMVNTVARRVARETAKKYKDKLKYLEILLRDRETGKVDLAALIERP
B23: uchl1_143_7464 (protein)
chain: GSAPRPVIHLERTLSADTTLEEVEALVREAAELSVETGAPVVLTFTVSGDPNHRLRAHTMLRRAARRVIQELADRIPELRVLLRDEKTGKTQLIAHFDNR
B24: uchl1_143_7478 (protein)
chain: GAPEPEIPVIRLELDAADSDEEIRKRALEAAKEAAEKGAALEIIITVPPDPNARVRANNIAKRLAREIIKKYGDKIKELRVLLRDEETGREDLIALYEKP
B25: uchl1_143_7480 (protein)
chain: GAPARPVVTRTLRFTEEDTPEEIRARITAAIRALVATGQDGVLLLTVPPNPNMRVMVSTVARRALREVAQETRAPGVTLTVEARDEETGKVDVLATADLK
B26: uchl1_143_7461 (protein)
chain: ALEPLPVQKTTIEVSESDTPEEIYERIKAAIEAAIAAGKAAEVTIVVPPDPNVRVMVNNVAKRAAREVAQEHADKVKRITINLTDKETGKTEVVAEVVRP
B27: uchl1_143_7467 (protein)
chain: GPAAEPVLEVTIRVTRDTTPEELRARLLAAIDEAIAAGKALKITIEIPPDANLRVMVNTVAKRVAREVAKARGAELKRLVILGRDSATGKEQVLAEVVNP
B28: uchl1_143_7459 (protein)
chain: GSPEEEVEVIEVTIEPTDTPEQIREKITKALKEAVELEKDTRIVITVPPDPNLKLMVNTVARRELKKIAQEYPEKTKTITVEARDAETGKVDLLAEYVKE
B29: uchl1_143_7471 (protein)
chain: GEPEPPTLEVHIEVDETTTPEEIREKLWKAIEEAAKAKKNLKITITVPADSNKRLMVTTVAKRVAREAAKKYKNELKKLEIYARDAATGKEQLIAEYENP
B30: uchl1_143_7468 (protein)
chain: GPAVEPVETVTITVTPDTTPEELRARLLAAIDAALAAGKALTITIVVPPDANLRVMANTVAKRVAREVARAHGDRLRRLTIRARDAATGKTQLLAEVVNP
B31: uchl1_143_7477 (protein)
chain: GAPEEPIETIKLTLDASMSDEEIRAKAMAAAEEAAAKGAALEITIVVPPDPNARVRANNIAKRIAREIIQKYGDKIKELKIYLQDEETGKKDLIALYEKP
B32: uchl1_143_7455 (protein)
chain: GHHMLEVEKIEIEVEETDTPEEIKKKIMEAMKKAVAKGKAIEIIITVPPDANFRLMVNTVAKRAAREFAKEYKDKLKYLKIYARDKETGKEDLIAEIVNP

Each binder was assayed against UCHL1, P09936 (assay: median log2 fold change of GCK-ALFA target abundance (FLAG IP / Myc IP barcode read proportion) (log2 ratio); each designed protein is fused to an ALFA-tag nanobody in HEK293 cells to bring the named protein to FLAG-tagged glucokinase (GCK); Myc marks an untargeted standard; higher = target protein stabilised (more abundant)). Conditions: target protein: 3xFLAG-MCP-GCK-ALFA reporter; HEK293 landing pad (RPLP).
UCHL1, P09936, sequence (P09936 whole entry, looked up, the tested form may be a part): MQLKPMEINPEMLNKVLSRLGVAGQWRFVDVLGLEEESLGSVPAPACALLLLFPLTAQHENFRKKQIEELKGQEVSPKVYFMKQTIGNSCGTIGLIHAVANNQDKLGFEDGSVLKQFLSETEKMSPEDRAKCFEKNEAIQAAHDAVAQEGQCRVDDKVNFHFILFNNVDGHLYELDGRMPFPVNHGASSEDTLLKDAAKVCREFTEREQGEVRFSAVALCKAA
Procedure, shortened: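 The readout is target abundance, the per-binder median log2 ratio of FLAG to Myc barcode read proportions. It came from HEK293 landing-pad cells carrying a recombined ALFA-nanobody-fused binder library, induced with 2 μg mL^−1 doxycycline and transfected with a plasmid for a FLAG-tagged target and a Myc-tagged standard. After 48 h, lysates were immunoprecipitated with anti-FLAG and anti-Myc, and circular RNA barcodes were reverse transcribed, amplified and sequenced. Each barcode needed a proportion of at least 10^−7 in both replicates and each binder at least 3 barcodes per replicate, a pseudocount of 10^−6 was added, and the replicates were pooled.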

B1 and B2 are within 0.2 log units of each other in “median log2 fold change” value: 0.147 for the first, 0.225 for the second.

Compared with B3, B4 is lower in “median log2 fold change” value: 0.139 for the first, -0.394 for the second.

B5 and B6 are within 0.2 log units of each other in “median log2 fold change” value: 0.231 for the first, 0.0504 for the second.

B7 and B8 are within 0.2 log units of each other in “median log2 fold change” value: 0.138 for the first, 0.3 for the second.

First: B9
Second: B10
The “median log2 fold change” value of the first is higher: 0.391 for the first, -0.0334 for the second.

B11 and B12 are within 0.2 log units of each other in “median log2 fold change” value: 0.219 for the first, 0.252 for the second.

B13 and B14 are within 0.2 log units of each other in “median log2 fold change” value: 0.136 for the first, 0.0615 for the second.

B15 and B16 are within 0.2 log units of each other in “median log2 fold change” value: 0.0958 for the first, 0.184 for the second.

B17 and B18 are within 0.2 log units of each other in “median log2 fold change” value: 0.139 for the first, 0.0432 for the second.

B19 and B20 are within 0.2 log units of each other in “median log2 fold change” value: 0.272 for the first, 0.133 for the second.

First: B21
Second: B22
The “median log2 fold change” value of the first is lower: 0.0928 for the first, 0.325 for the second.

B23 and B24 are within 0.2 log units of each other in “median log2 fold change” value: 0.163 for the first, 0.179 for the second.

Going from B25 to B26, the “median log2 fold change” value rises from -0.0743 to 0.242.

Going from B27 to B28, the “median log2 fold change” value rises from -0.119 to 0.347.

B29 and B30 are within 0.2 log units of each other in “median log2 fold change” value: 0.0842 for the first, 0.11 for the second.

B31 and B32 are within 0.2 log units of each other in “median log2 fold change” value: 0.136 for the first, 0.157 for the second.
